Experimental data reported in article PMC4336329 (PLoS ONE, 2015).
Among all 310,000 compounds or so, about 14,000 (4.5%) showed an effect of 50% or more. The effect is printed as a negative number. What follows is part of a selection rich in strong results, with near analogues and random picks from the rest.

target: human ether-à-go-go-related gene (hERG) potassium channel (human, UniProt Q12809); experiment: primary screen, population patch clamp on CHO cells stably expressing hERG; higher = less effect of the substance
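Further: peak tail current of the secondary pulse compared with the same well before compound.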

Sequence of human ether-à-go-go-related gene (hERG) potassium channel (Q12809 whole entry, looked up): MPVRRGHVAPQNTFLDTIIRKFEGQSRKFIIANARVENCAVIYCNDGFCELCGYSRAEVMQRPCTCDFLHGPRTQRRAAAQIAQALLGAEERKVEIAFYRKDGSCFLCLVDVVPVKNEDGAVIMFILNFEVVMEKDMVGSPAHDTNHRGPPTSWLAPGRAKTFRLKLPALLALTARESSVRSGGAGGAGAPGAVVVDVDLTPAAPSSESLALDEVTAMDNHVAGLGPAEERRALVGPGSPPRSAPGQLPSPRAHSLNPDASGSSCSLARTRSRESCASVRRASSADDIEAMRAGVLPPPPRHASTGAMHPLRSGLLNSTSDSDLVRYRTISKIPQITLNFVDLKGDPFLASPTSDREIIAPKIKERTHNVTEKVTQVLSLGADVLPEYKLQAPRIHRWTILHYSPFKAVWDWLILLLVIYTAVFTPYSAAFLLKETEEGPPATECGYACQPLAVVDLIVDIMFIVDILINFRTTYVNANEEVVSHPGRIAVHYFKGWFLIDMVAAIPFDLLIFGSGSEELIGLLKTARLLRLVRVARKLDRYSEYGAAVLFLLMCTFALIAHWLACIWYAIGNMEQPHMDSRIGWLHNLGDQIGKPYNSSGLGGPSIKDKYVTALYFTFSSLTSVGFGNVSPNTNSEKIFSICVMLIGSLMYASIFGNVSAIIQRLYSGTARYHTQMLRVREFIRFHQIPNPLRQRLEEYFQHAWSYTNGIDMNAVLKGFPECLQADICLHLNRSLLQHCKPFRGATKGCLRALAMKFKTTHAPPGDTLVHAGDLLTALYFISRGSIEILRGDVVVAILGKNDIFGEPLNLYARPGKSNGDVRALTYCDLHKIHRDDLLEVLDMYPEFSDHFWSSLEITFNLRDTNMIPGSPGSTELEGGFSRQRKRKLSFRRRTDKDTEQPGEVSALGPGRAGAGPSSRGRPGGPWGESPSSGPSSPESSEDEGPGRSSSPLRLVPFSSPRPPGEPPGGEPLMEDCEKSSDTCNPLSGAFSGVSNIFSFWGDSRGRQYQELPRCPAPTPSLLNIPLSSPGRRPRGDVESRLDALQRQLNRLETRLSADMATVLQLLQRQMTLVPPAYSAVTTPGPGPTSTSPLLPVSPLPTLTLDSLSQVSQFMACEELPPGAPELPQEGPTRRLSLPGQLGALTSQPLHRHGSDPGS

Row | SMILES | hERG current change (%, negative = inhibition) at 10uM
1 | Cc1ccc(S(=O)(=O)N(C)c2ccc(OC(C)C(=O)N3CCCC3)cc2)cc1C (centres unmarked) | -37.6%
2 | COc1ccc(S(=O)(=O)N(CC(C)C)C2CCS(=O)(=O)C2)cc1OC (centres unmarked) | 4.62%
3 | Cc1ccc(CN2CCN(C/C=C/c3ccc(F)cc3)CC2CCO)o1 (centres unmarked) | -54.5%
4 | CCCCC(=O)Nc1nnc(SCC(=O)NCC2CCCO2)s1 (centres unmarked) | -24.8%
5 | CN1CCN(C(=O)CN(CCc2ccccc2)S(C)(=O)=O)CC1 | 11%
6 | O=C(NCC(=O)N1CCN(C(=O)c2ccco2)CC1)c1ccccc1 | -7.74%
7 | CCOc1ccc2nc(NC(=O)CN3CCC(n4nnc5cc(F)ccc54)CC3)sc2c1 | -40.1%
8 | CCCCNC(=O)c1ccccc1Cl | 21.5%
9 | COc1cccc(CC2(CO)CCCN(Cc3ccc(C)s3)C2)c1 (centres unmarked) | -50.5%
10 | COc1ccc(OC)c(CN2CCCC(C(=O)N3CCCCC3)C2)c1.O=C(O)C(=O)O (centres unmarked) | -32.1%
11 | Cn1ccnc1SCC(=O)Nc1nc2c(F)c(F)c(F)cc2s1 | 11.3%
12 | O=C(NCN1C(=O)C2C3C=CC(C3)C2C1=O)OC1CCCCC1 (centres unmarked) | 4.17%
13 | CCc1ccc2nc(N=C(N)N)nc(C)c2c1 | -14.3%
14 | NC(=O)c1ccc(NCc2ccco2)c([N+](=O)[O-])c1 | 6.16%
15 | Cc1cccn2c(=O)c3cc(C#N)c(=NC(=O)c4ccncc4)n(CCCOC(C)C)c3nc12 | -85.1%
16 | Cc1cccn2c(=O)c(C(=O)NC3CCCCC3)c(O)nc12 | 31.3%
17 | COCCn1c(SCC(=O)Nc2ccc(N3CCOCC3)cc2)nc2ccccc21 | -4.58%
18 | COc1ccc(-c2ccc(=O)n(Cc3cccc([N+](=O)[O-])c3)n2)cc1 | -21.2%
19 | O=C(Nc1ccc2c(c1)OCO2)c1cc(-c2cccc(O)c2)on1 | -63.1%
20 | CN1CCN(c2nc3c(c(=O)[nH]c(=O)n3C)n2Cc2cccc(Br)c2)CC1 | -53.5%
21 | O=C(Cn1c(=O)n(Cc2ccc(F)cc2)c(=O)c2ccccc21)NCC1CCCO1 (centres unmarked) | -2.66%
22 | COc1ccc(-c2nc(Cn3c(SCc4ccccc4F)nc4ccncc43)c(C)o2)cc1 | 4.5%

Row | SMILES | hERG current change (%, negative = inhibition) at 10uM
23 | OCC1(Cc2ccccc2F)CCCN(CC2CCCCC2)C1 (centres unmarked) | -37.7%
24 | Cc1cc2oc(=O)cc(C)c2cc1NC(=O)CCC(=O)O | 7.75%
25 | CC(C)(C)OC(=O)NCCCC1=CC2=CC(=O)C(C)(OC(=O)c3ccco3)C(=O)C2=CO1 (centres unmarked) | 5.99%
26 | COc1cccc(=O)c2c(C)oc(C)c12 | 3.11%
27 | CCC(=O)N(CCc1ccccc1)Cc1cc2cccc(C)c2[nH]c1=O | -14.4%
28 | O=C(c1ccco1)N1CCN(C(=S)Nc2cc(F)cc(F)c2)CC1 | -16.5%
29 | CCN1CCN(C2=C(NS(=O)(=O)c3ccccc3)C(=O)c3ccccc3C2=O)CC1 | -5.21%
30 | CCCC(=O)Nc1cc(C(=O)N2CCC3(CC2)OCCO3)ccc1S(=O)(=O)c1ccc(C)cc1 | -14%
31 | COC(=O)c1ccccc1NC(=O)COC(=O)CO/N=C(\C)c1ccc2c(c1)OCO2 | 21%
32 | CCOC(=O)c1[nH]c2ccc(OC)cc2c1NC(=O)c1ccccc1C(=O)O | 14.2%
33 | COc1ccc(CN(C)C(=O)C2CCN(C(=O)Nc3ccccc3)CC2)cc1OC | -1.53%
34 | CN(C)CC(O)COc1ccc(C(C)(C)c2ccc(OCC(O)CN(C)C)cc2)cc1.Cl (centres unmarked) | 12.5%
35 | Cc1c(Cl)cccc1NC(=O)CCC(=O)NNC(=O)c1ccco1 | 18.3%
36 | Fc1ccc(-c2nnc(Cc3nnc(-c4ccc(F)cc4)o3)o2)cc1 | 10.8%
37 | CCOc1cccc(CN2CCCC(CNC(=O)c3cccc(OC)c3OC)C2)c1 (centres unmarked) | -9.11%
38 | CC1CCN(S(=O)(=O)c2ccc(Oc3ccc([N+](=O)[O-])cc3)cc2)CC1 | -21.7%
39 | CN(C)CCCn1c(=O)n(CCc2ccccc2)c(=O)c2c3c(sc21)CCCCC3 | -70.4%
40 | O=C(c1ccc(CS(=O)Cc2ccc(Cl)cc2)o1)N1CCN(c2ccc(F)cc2)CC1 (centres unmarked) | -62.1%
41 | CS(=O)(=O)c1ccc(N2CCN(C3CC(=O)NC3=O)CC2)cc1 (centres unmarked) | 13.1%
42 | OC(COc1cccc2ccccc12)CN1CCN(c2ccc(Cl)cc2)CC1 (centres unmarked) | -3.42%
43 | O=C(NN=C1C2CC3CC1CC(Cl)(C3)C2)c1cccs1 | 8.54%
44 | CCOC(=O)c1c(NC(C)=O)sc2c(OC(C)=O)cccc12 | 8.8%

Row | SMILES | hERG current change (%, negative = inhibition) at 10uM
45 | Cn1nc(C(F)(F)F)c(-c2ccc(Br)cc2)c1NC(=O)c1ccco1 | -63.5%
46 | Cc1cccc2sc(N(CCCN3CCOCC3)C(=O)CS(=O)(=O)c3ccc(F)cc3)nc12.Cl | -16.9%
47 | COc1ccccc1N(CC(=O)NCCSCc1ccccc1)S(C)(=O)=O | 4.03%
48 | COc1ccc(-c2[nH]ncc2CN2CCCC(C(=O)c3ccc(OC)cc3OC)C2)cc1 (centres unmarked) | -65%
49 | Cc1ccc(C)c(/C=C/C(=O)c2ccccc(=O)c2O)c1 | -50.7%
50 | COc1ccc(/C=C(/NC(=O)/C=C/c2ccccc2)C(=O)O)cc1 | 24.9%
51 | Brc1cccc(Cn2c(-c3cncs3)nc3ccccc32)c1 | -10.5%
52 | CCOc1ccc(CNCCN2CCCC2)cc1.O=C(O)C(=O)O | -63.9%
53 | Cc1cc(OCC(=O)N2CCOCC2)c(C(C)C)cc1Cl | -4.17%
54 | CCCCOC(=O)c1ccc(NC(=O)CSCc2n[nH]c(=O)[nH]2)cc1 | 1.91%
55 | Br.Cc1ccc(Cn2c(=N)n(CC(=O)c3ccc([N+](=O)[O-])cc3)c3ccccc32)cc1 | -4.3%
56 | CSCCC(=O)N(C)CC1CCCN(CCc2cccc(C(F)(F)F)c2)C1 (centres unmarked) | -74.6%
57 | Cc1ccc(S(=O)(=O)N(CC(=O)Nc2ccc(C(N)=O)cc2)C(=O)N2CCN(C)CC2)cc1 | -0.0686%
58 | CCOc1ccc2nc(N3CCC(C(=O)N4CCN(c5ccccn5)CC4)CC3)sc2c1 | -45.7%
59 | CCOc1ccc(/C=C2/SC(=S)N(n3c(C)ccc3C)C2=O)cc1 | 8.78%
60 | COc1ccc(C2(C)ON(c3ccccc3C(F)(F)F)C2=O)cc1 (centres unmarked) | 5.36%
61 | Cl.c1ccc2c(N3CCOCC3)nc(N3CCOCC3)nc2c1 | -19.4%
62 | CC(=O)Nc1cccc(NC(=O)c2ccco2)c1 | -4.69%
63 | COc1ccc(-c2noc(N3CCC(C(=O)Nc4ccccc4Cl)CC3)n2)cc1 | 10.8%
64 | Cc1ccc(NC(=O)CN2CCN(C(=O)c3ccco3)CC2)cc1 | -3.01%
65 | Cc1cc(C)c2nc(N(CCN(C)C)C(=O)/C=C/c3cccs3)sc2c1.Cl | 17.9%
66 | COc1ccc(NC(=O)CN2C(=O)C(C)Oc3ccccc32)c(OC)c1 (centres unmarked) | -10.4%

Row | SMILES | hERG current change (%, negative = inhibition) at 10uM
67 | COc1ccc(S(=O)(=O)N(Cc2cccnc2)Cc2cc3ccccc3[nH]c2=O)cc1 | -18.6%
68 | Cn1c(SCc2ccc([N+](=O)[O-])cc2)nnc1-c1cccnc1 | -18%
69 | O=C(c1ccc(Cl)cc1)N1CCCCC(Cl)C1=O (centres unmarked) | 7.57%
70 | Cc1ccc2c(c1)CCCN2C(=O)c1ccc2c(c1)OCO2 | -4.53%
71 | COc1ccc(C2NC(=O)Cc3cc(OC)c(OC)cc32)cc1OC (centres unmarked) | 5.46%
72 | O=C(COc1ccc(Cl)cc1)NCc1ccccc1 | -10.4%
73 | Cc1ccc(C(=O)N/C(=C\c2ccccc2)C(=O)NCC2CCCO2)cc1 (centres unmarked) | -24.3%
74 | O=C(NNC(=O)c1ccc([N+](=O)[O-])cc1)c1ccc(F)cc1 | 6.25%
75 | CCC(=O)c1ccc(OCC(O)CN2CCCCC2)cc1.Cl (centres unmarked) | -21.8%
76 | CCc1ccccc1NC(=O)Cc1cn(C)c2ccccc12 | 3.59%
77 | CC(C)(C)N1C(=O)Cc2c1nc(N)c1c(N)nc(N3CCCCC3CO)c(C#N)c21 (centres unmarked) | -24.3%
78 | CCCc1cc(N2CCCC(C(=O)NCC)C2)n2ncnc2n1 (centres unmarked) | -27.3%
79 | COc1cc(NS(=O)(=O)c2ccc(NC(=S)NC(=O)c3sc4ccccc4c3Cl)cc2)ncn1 | 16.3%
80 | C=CCNC(=O)c1cc(-c2ccccc2O)on1 | 8.16%
81 | CC(C(=O)N1CCN(c2ccccc2F)CC1)c1ccc([N+](=O)[O-])cc1 (centres unmarked) | -68.4%
82 | Cn1cc(Br)c(C(=O)N/N=C/c2cccc(OC3CSC3)c2)n1 | -2.36%
83 | CCn1nc(C)c(CN2CCC(n3nccc3NC(=O)CCCc3ccccc3)CC2)c1C | -60.1%
84 | CCN1CCN(c2ccc(NC(=O)c3cc4ccccc4cc3OC)cc2C)CC1 | -48.7%
85 | CCCCC(=O)NC(=S)Nc1nnn(CCC)n1 | 9.55%
86 | COc1ccc(-n2c(SCC(=O)NNC(=O)c3ccc(C)cc3)nnc2-c2ccncc2)cc1 | -58.6%
